Columns and labels:
Format in all cases: functional
[1] = molecular target: Solute carrier family 2, facilitated glucose transporter member 1 (Homo sapiens) (UniProt P11166); test: ST_JUDE_LEISH: Cytotoxicity at 2uM final concentration against transgenic Leishmania Mexicana promastigotes LmGLUT1 that are glucose transport deficient and complemented with the human glucose transporter GLUT1. Activity is measured by DNA content using SYBR green in vitro
[2] = molecular target: Hexose transporter 1 (Plasmodium falciparum) (UniProt O97467); test: ST_JUDE_LEISH: Cytotoxicity at 2uM final concentration against transgenic Leishmania Mexicana promastigotes LmPfHT that are glucose transport deficient and complemented with the Plasmodium falciparum hexose transporter. Activity is measured by DNA content using SYBR green in vitro
[3] = molecular target: Glucose transporter (Leishmania mexicana) (UniProt O61059); test: ST_JUDE_LEISH: Cytotoxicity at 2uM final concentration against transgenic Leishmania Mexicana promastigotes LmGT2 that are glucose transport deficient and complemented with the L. Mexicana glucose transporter 2. Activity is measured by DNA content using SYBR green in vitro

Solute carrier family 2, facilitated glucose transporter member 1 (Homo sapiens), sequence (P11166 whole entry): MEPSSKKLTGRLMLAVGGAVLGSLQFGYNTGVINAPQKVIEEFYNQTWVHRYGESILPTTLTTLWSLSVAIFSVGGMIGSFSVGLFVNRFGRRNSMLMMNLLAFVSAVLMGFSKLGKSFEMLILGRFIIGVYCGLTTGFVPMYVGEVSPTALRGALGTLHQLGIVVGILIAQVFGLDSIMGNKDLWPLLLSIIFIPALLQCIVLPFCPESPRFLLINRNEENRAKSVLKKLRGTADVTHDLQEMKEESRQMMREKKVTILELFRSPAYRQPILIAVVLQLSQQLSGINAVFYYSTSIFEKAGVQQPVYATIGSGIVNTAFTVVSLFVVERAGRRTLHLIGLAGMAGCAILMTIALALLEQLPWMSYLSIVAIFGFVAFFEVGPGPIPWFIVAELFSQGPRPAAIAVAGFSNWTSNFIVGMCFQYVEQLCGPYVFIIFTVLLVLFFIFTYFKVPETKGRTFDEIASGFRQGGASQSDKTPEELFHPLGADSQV

SMILES | inhibition [1] [%] | inhibition [2] [%] | inhibition [3] [%]
O=C(c1cc(OC(F)(F)F)ccc1O)N1CCN(c2ccccc2)CC1 | 5.08 | 4.52 | 7.06
O=C(c1cccc(Cl)c1)N1CCN(c2ccc([N+](=O)[O-])c(NC3CC3)c2)CC1 | 0.4 | 2.47 | 0.25
O=C(NC1c2ccccc2Oc2ccccc21)c1ccccc1O | -3 | -0.11 | -0.01
N=C(NCCc1ccc(Cl)c(Cl)c1)c1ccc2ccccc2c1 | 3.61 | -1.48 | -2.5
O=C(/C=C/c1ccc(Cl)c(Cl)c1)NCCCCCN1CCC(c2cn[nH]c2-c2ccccc2)CC1 | 4.33 | 3.45 | 1.87
COc1ccc(OC)c(-c2ccc(=O)n(CC(=O)Nc3cccc4ccccc34)n2)c1 | 12.4 | 11.6 | 6.44
CC[C@H](C)CNC(=O)c1cncc(-c2ccc(CN3CCC(N4CCCC4)CC3)cc2)c1 | 0.53 | 0.26 | 1.05
CO/C(=C\C=C/c1cc2cc(Cl)c(Cl)cc2[nH]1)C(=O)NC1CC(C)(C)N(C)C(C)(C)C1 | 7.24 | 5.6 | 5.19
COCCN1CCC(N(Cc2ccc(-c3ccc(C(F)(F)F)cc3)cc2)C(=O)Cn2c(CCc3cccc(F)c3F)cc(=O)c3c2CCC3)CC1 | -2.35 | -0.63 | -2.32
CCc1c[nH]c2c(N3CCCS3(=O)=O)cc(C(=O)N[C@@H](Cc3ccccc3)[C@H](O)CNC(C)(C)c3cccc(C(F)(F)F)c3)cc12 | -0.71 | 0.86 | 0.6
CCc1ccc(C2CCN(CCCCNC(=O)c3ccc(NC(=O)c4ccc(Cl)cc4)cc3)CC2)cc1 | -0.05 | 0.38 | 0.05
CN(C)CCCOc1ccc(CNCC(C)(C)c2nc(-c3ccc(Cl)c(O)c3)c(-c3ccncc3)[nH]2)cc1 | 3.39 | 1.89 | 2.83
Cc1cc(=NN=Cc2ccc(Cl)cc2)c2cc(C(F)(F)F)ccc2[nH]1 | 1.05 | -4.87 | 5.23
CC(CC(=O)NCC1(c2ccc(F)cc2Cl)CCOCC1)C(=O)c1ccc(Cl)cc1 (stereo not given) | 0.34 | 1.23 | 1.88
COc1ccc(CCNCCCCCCNCCc2cccc([N+](=O)[O-])c2)cc1OC | 0.45 | 1.78 | 3.28
Cc1cc(N(CCN2CCCCC2)CCN2CCCCC2)nc(Nc2ccc(Cl)cc2)n1 | 3.2 | 1.3 | 2.83
O=C(Cc1ccc(Cl)cc1)Nc1cc(Cl)ccc1Cn1cnc(N2CCNCC2)cc1=O | 3.22 | -0.28 | 2.2
CC(C)COc1ccc(Cl)cc1Cc1ccc(-c2nc3ccc(F)cc3[nH]2)o1 | 1.83 | 0.95 | -0.47
Cc1c(Br)cc2nc(-c3ccc(C(=O)NC4CCN(Cc5ccccc5)CC4)cc3)[nH]c2c1C | 1.63 | 1.85 | 0.51
CC(O)C1CCCCN1C(=O)c1cccc(-c2ccc(-c3nc4ccccc4[nH]3)s2)c1 (stereo not given) | 3.87 | 5.96 | 5.38
Cc1cc(N2CCCC2)nc(Nc2ccc(NC(=O)C3CCCC3)cc2)n1 | -0.76 | 1.16 | 0.83
NCc1ccc(-c2ccccc2CNC2CCN(Cc3ccccc3)CC2)cc1 | 2.4 | 2.46 | 1.44
O=C(Nc1nc(-c2ccccn2)cs1)c1ccc(S(=O)(=O)N2CCc3ccccc32)cc1 | 9.61 | 15.1 | 2.63
CCCCNc1cc(NCCCC)c2c(n1)[nH]c1ccccc12 | 18.4 | 16.6 | 4.43
COc1ccc2nccc([C@@H](O)CN3CCC(NCCOc4ccccc4C(F)(F)F)CC3)c2c1 | 0.68 | 2.17 | 2.28

SMILES | inhibition [1] [%] | inhibition [2] [%] | inhibition [3] [%]
Nc1nccc(-c2ccc3c(/C=C/c4ccccc4)cnc(N)c3c2)n1 | 18.2 | 24.5 | 0.5
COc1cccc(CNCC(C)(C)c2nc(-c3ccc(Cl)c(O)c3)c(-c3ccncc3)[nH]2)c1 | -1.42 | -3.17 | 2.87
CC(C)CNCc1cccc(-c2cccc(CNc3ccc4ncccc4c3)c2)c1 | 2.92 | 1.32 | 2.08
CC(=O)CC(=O)N1CCN(c2ccccc2)CC1 | -0.36 | -0.81 | -0.35
CN1CCN(CCCN(Cc2ccc(-c3cccc(CNCc4ccc5c(c4)OCO5)c3)cc2)C(=O)CCC2CCCC2)CC1 | 2.35 | 2.56 | -0.03
O=C(Nc1ccc(N2CCN(Cc3ccccc3Cl)CC2)cc1)c1ccc([N+](=O)[O-])o1 | 71.5 | 51.2 | 11.1
OC(c1cccc2ccccc12)C1CN(CCc2ccccc2)CCC1(O)c1ccccc1 (stereo not given) | 9.92 | 11.8 | 3.51
COc1ccc2ccccc2c1CCCCN1CCN(CC(c2ccc(F)cc2)N2CCN(C(C)C)CC2)CC1 (stereo not given) | 17.9 | 9.64 | 12.3
Cc1cccc2c(CON3C(N)=NC(N)=NC3(C)C)cccc12 | 0.73 | 1.67 | 1.51
O=C(N1CCN(c2ccnc3cc4c(cc23)N(Cc2ccccc2)CC4)CC1)C(F)(F)F | 2.23 | 3.24 | 4.39
Cc1ccc(-c2cc(C(=O)Nc3ccc(S(=O)(=O)N4CCOCC4)cc3)[nH]n2)c(O)c1C | 4 | 0.56 | -1.4
CC(=O)Nc1ccc(CN(Cc2ccc(F)cc2)Cc2cccc(Oc3ccccc3)c2)cc1 | 3.19 | 1.73 | 0.56
Cc1c(F)cc(C(=O)NC2CC2)cc1-c1ccc2c(cnn2S(=O)(=O)c2cccs2)c1 | 2.62 | 5.11 | 0.02
CS(=O)(=O)c1ccc(CNCc2ccc(-c3cccc(-c4nc5ccccc5[nH]4)c3)cc2)cc1 | 17.3 | 15.6 | 14
COc1ccc2nccc([C@@H](O)CN3CCC(NC(=O)c4ccc(-c5ccc(C#N)cc5)cc4)CC3)c2c1 | 1.89 | 1.64 | 3.25
O=C(NC1CCCCC1)N(Cc1cccc(-c2ccc(CNCCc3ccccc3)cc2)c1)C1CCN(Cc2ccccc2)CC1 | 6.68 | 6.86 | 4.45
COc1cc2nc(N(C)Cc3cc4c(Cl)cccc4s3)nc(N)c2cc1OC | -0.54 | -1.7 | -3.11
CC(CNC(=O)[C@H]1CNCCN1C(=O)CCCc1ccccc1)c1ccccc1 (stereo not given in full) | 0.97 | -1.25 | -0.23
CCCNC(=O)c1cncc(-c2ccc(CNC(CC)c3ccccc3)cc2)c1 (stereo not given) | -0.02 | 0.28 | -0.14
CCOc1cc(CC)ccc1C1CCN(CCCCNC(=O)c2ccc(NC(=O)c3ccc(Cl)cc3)cc2)CC1 | 4.23 | 2.23 | 4.97
Clc1ccc(CNCCCCCCNCc2ccc(Cl)cc2)cc1 | -1.01 | 1.71 | -1.04
CCC(C)c1ccc(-n2c(Nc3ccccc3)nc3cc(S(N)(=O)=O)ccc32)cc1 (stereo not given) | 12.3 | 6.89 | 5.77
Nc1ncc(-c2ccc3nccc(-c4ccncc4)c3c2)cc1S(=O)(=O)N1CCCCC1 | 12.9 | 11.3 | 7.55
COc1ccc(Cl)cc1NC(=O)Nc1ccnc2ccccc12 | 14.6 | 13.4 | 6.32
Cc1ccc(NC(=O)Nc2ccc(Br)cc2)cc1OCCN(C)C | 5.98 | 3.65 | 2.82

Reference: ChEMBL document CHEMBL3433997, “St. Jude Leishmania screening dataset” (2016)
